Here are results for 28 compounds from PubChem BioAssay AID1347076 (National Center for Advancing Translational Sciences (NCATS), 2019).

Molecules are shown by their SMILES. Among all 400,000 compounds or so, about 13,000 (3.2%) were called active. Roughly 18% stayed inconclusive and do not appear here. Calls follow the shape of the dose curve; as a rule, active = well fitted cell-killing curve with a large enough effect; inconclusive = small, poorly fitted or top-dose-only effect, or effect the other way; inactive = flat fitted curve, though single readings scatter. The entries come from a sample that favours actives as a whole. Where a call stands in place of a potency, no number is given.
Potency is read from the fitted curve at half-maximal effect.

The experiment can be described thus: qHTS assay for MDR1-selective chemotherapeutics: Primary screen using the drug-selected MDR subline cells KB-V1. Also: nearly all actives have a fitted effect of over 60% in size. The note with it: KB-V1 MDR cells viability, CellTiter-Glo, 72 h; series mostly up to 46.1 µM. In outline:
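Following 72 h at 37 degrees C with compound, KB-V1 cell viability was read by CellTiter-Glo luminescence, medium being phenol-red-free DMEM plus 10% FBS; concentration-response parameters came from normalized, curve-fitted qHTS data.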
On the technique in general: In qHTS, concentration-response curves come from the screen itself.
Turning to `Cc1ccc(-c2nn(CCC(=O)Nc3ccc(OC(F)(F)F)cc3)c(=O)c3ccccc23)cc1`, the Potency result is “inactive”.

For the compound `CCCc1ccc(OCC(=O)NNC(=S)NC(=O)c2ccco2)cc1`, the Potency result is “inactive”.

For the compound `CSc1ncnc2c1ncn2CCCNCC1CCCCC1`, the Potency result was “inactive”.

`C=CCn1c(SCc2csc(C)n2)nc2scc(-c3ccc(C)o3)c2c1=O`: the Potency is 11.6 µM (active).

For `Cc1c(CN2CCC(CO)(CCOc3ccccc3)CC2)[nH]c2ccc(Cl)cc12`, the Potency is 5.8 µM (active).

With `O=C1CC(c2ccccc2)CC2=C1C(c1ccco1)n1nc(C(F)(F)F)nc1N2` (stereo not drawn), the Potency entry was “inactive”.

On to `CCCN(CC(=O)NC(=O)NC1CCCCC1)CC(=O)Nc1cc(Cl)ccc1Cl`, for which the Potency is 4.11 µM (active).

`COc1cccc(C(=O)Nc2nc3ccc(S(C)(=O)=O)cc3s2)c1`: the Potency entry is “inactive”.

Regarding `Cc1cc(C(=O)NNC(=O)c2ccccc2O)c(C)o1`, the Potency result is “inactive”.

Turning to `CCOC(=O)c1cc2cc(OC)ccc2n1C1CCN(C)CC1`, the Potency result was “inactive”.

For the compound `Cc1cc2c(cc1C)N1C(=O)c3cc4ccccc4cc3NC(=O)C1C(=O)N2` (stereo not drawn), the Potency entry is “inactive”.

For `Cc1nc2ccccc2c2oc(C(=O)NCCCN3CCC(C)CC3)cc12`, the Potency entry is “inactive”.

As to `CC(C)CNC(=O)C(=O)NCC(c1ccc2c(c1)OCO2)N1CCOCC1` (stereo not drawn), the Potency entry was “inactive”.

On to `O=C(OCc1nc2ccccc2[nH]1)C1CCCCC1`, for which the Potency result is “inactive”.

Regarding `CCCN(CCC)C(=O)Cn1c(=O)n(-c2ccc(Cl)cc2)c(=O)c2c3c(sc21)CCCCC3`, the Potency entry is “inactive”.

Consider `CC1(C(=O)NS(=O)(=O)c2ccc(C#N)cc2)CCN1C(=O)c1ccc(C2CCCCC2)cc1` (stereo not drawn), for which the Potency result was “inactive”.

With `O=C(Cc1ccc([N+](=O)[O-])cc1)Nc1ccc(C(=O)N2CCOCC2)cc1`, the Potency entry was “inactive”.

`COC(=O)[C@@]12C[C@@H](CC(=O)NCCCCc3ccccc3)C(=O)N(CCc3ccc(OC)c(OC)c3)C1=CCC(C)(C)C2`: the Potency is 16.4 µM (active).

Take `CN(C)CCNC(=O)Nc1cccc(Cl)c1Cl`: the Potency result was “inactive”.

For the compound `CCOC(=O)c1c(NC(=O)CSc2cn(CCNC(=O)c3cccc(C(F)(F)F)c3)c3ccccc23)sc2c1CCC2`, the Potency entry was “inactive”.

Consider `CC(C)(C)c1ccc(C(=O)Nc2ccc3c(c2)CCCN3C(=O)c2cccs2)cc1`, for which the Potency is 20.6 µM (active).

Consider `CN1CC(c2ccccc2)C2(COc3ccccc3C2=O)C12C(=O)Nc1ccccc12` (stereo not drawn), for which the Potency was 20.6 µM (active).

With `COc1cccc(N(CC(=O)NC2CCCC2)C(=O)Cn2nnc(-c3ccc(C)cc3)n2)c1`, the Potency result was “inactive”.

As to `CC(C)Oc1ccc(CCC(=O)NNC(=S)NCc2ccccc2)cc1`, the Potency result is “inactive”.

`O=C(Nc1ccc(-c2nnc(-c3ccccc3)o2)cc1)C1CCCO1` (stereo not drawn): the Potency is 8.2 µM (active).

Turning to `COc1ccc(CNC(=O)CCCn2nc(C)c([N+](=O)[O-])c2C)cc1`, the Potency was 25.9 µM (active).

Regarding `Brc1ccccc1C1N=C(c2ccccc2)NO1` (stereo not drawn), the Potency entry was “inactive”.

As for `CCS(=O)(=O)c1nc(S(=O)(=O)c2ccc(C)cc2)c(NCc2ccc(Cl)cc2)s1`, the Potency entry was “inactive”.
